Bioassay records deposited in PubChem BioAssay by National Center for Advancing Translational Sciences (NCATS).
USP1 inh – inhibitors of human USP1/UAF1 deubiquitinase | O94782 | recombinant USP1/UAF1, Ub-Rhodamine cleavage fluorescence | Potency, µM (highest dose often 57.1 µM), for inactives: at the highest dose activity change, negative = inhibition, most hits filed as inhibitors | 390,000 compounds, 0.23% hits | AID 743255; further: potency means the concentration at half of the fitted maximal effect; nearly all actives have a fitted effect of over 60% in size
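High-throughput fluorogenic screen: 1nM USP1/UAF1 complex, Ub-Rho substrate 150nM final, 50mM HEPES pH 7.8 with 0.5mM EDTA, 0.1 mg/ml BSA, 1mM TCEP and 0.01% Tween-20.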
PLK1 PBD inh – blocks phosphopeptide binding to human PLK1 polo-box domain. P53350. Plk1 PBD binding of FITC phosphopeptide, fluorescence polarization. Potency, µM, for the others: max response, negative = inhibition, usual class: inhibitors. 360,000 compounds, 2.8% hits; further: potency means the concentration at half of the fitted maximal effect; series mostly up to about 57 µM; nearly all actives have a fitted effect of over 65% in size
FBPA coupling cs – inhibits coupling enzyme system, counter-screen for aldolase hits; coupling enzyme system counterscreen, AmpLite Red fluorescence; activity change, negative = inhibition, % at 58.2 µM, hits read low; 290,000 compounds, 0.67% hits; in the data active means activity change below about -30%
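Fluorescence at 525 nm excitation and 598 nm emission measured inhibition of the coupled detection system without aldolase. Compounds (at 57.5 uM final) were preincubated 10 min at room temperature with coupling enzyme reagent before a 20 min substrate/AmpLite Red step.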
GALK inh – inhibitors of human galactokinase; P51570; Purified GALK, Kinase-Glo residual ATP luminescence; Potency, µM (series often up to 57.5 µM), for inactives: at the top dose activity change, negative = inhibition, actives largely listed as inhibitors; 270,000 compounds, 0.007% hits; AID 1868; further: potency means the concentration at half of the fitted maximal effect
Target sequence (P51570 whole entry, looked up): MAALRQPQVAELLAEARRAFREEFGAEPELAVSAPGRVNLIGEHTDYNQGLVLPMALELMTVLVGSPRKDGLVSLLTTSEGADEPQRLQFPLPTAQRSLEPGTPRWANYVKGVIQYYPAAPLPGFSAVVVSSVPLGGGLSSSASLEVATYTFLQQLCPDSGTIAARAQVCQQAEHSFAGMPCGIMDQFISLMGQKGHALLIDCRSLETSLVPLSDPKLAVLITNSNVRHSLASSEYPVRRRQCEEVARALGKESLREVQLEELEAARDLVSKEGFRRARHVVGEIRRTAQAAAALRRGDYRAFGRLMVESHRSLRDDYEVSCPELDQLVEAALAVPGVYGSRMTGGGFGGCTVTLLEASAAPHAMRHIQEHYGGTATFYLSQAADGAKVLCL
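ATP-depletion format; final 35 uM ATP, 100 uM D-galactose, 5 nM enzyme; pH 8.0 HEPES/Mg2+ buffer; 60 min RT; luminescence read 10 min after detection reagent.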
USP2a block – blocks human ubiquitin-specific protease USP2a. Potency, µM (doses to about 38.3 µM), for the others: at the top dose activity change, negative = inhibition, hits mostly inhibitors. 330,000 compounds, 0.01% hits. USP2 core, Ub-CHOP2 coupled fluorogenic reporter, 485/531. O75604;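 further: potency means the concentration at half of the fitted maximal effect; plate controls were DMSO wells for no effect and full inhibition by NEM control for full effect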
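Deubiquitinase activity read as fluorescence (485/531 nm) after Ub-CHOP2 cleavage activates the enterokinase reporter on its substrate; USP2 core 10nM, Ub-CHOP2 and substrate 25nM each, 30min compound preincubation then 60min RT; data normalized to NEM, curves fitted.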
VDR inhibitor – blocks the human vitamin D receptor; VDR-SRC2-3 peptide fluorescence polarization, 2 h; Potency, µM, inactives show max response, negative = inhibition, hits mostly inhibitors; 400,000 compounds, 0.93% hits; AID 504847; further: potency means the concentration at half of the fitted maximal effect
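VDR–SRC2-3 interaction, FP format. Cmpds 23 nl via pintool, brief spin, 2 h ambient incubation.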
* = called active by the depositor; ? = inconclusive; . = no result given. This is a sample that favours compounds with a hit; in the whole collection about 3.2% have one here. Unless noted, the call rests on the fitted dose curve; in most records, active means well fitted curve in the direction sought with a large enough effect; inconclusive means small, poorly fitted or top-dose-only effect, or another doubt; inactive means no such curve, though single readings can be large; an effect the other way counts as inactive or inconclusive. Unless noted, on the % scale 0 is the no-effect control and ±100 the full control effect.

SMILES	USP1 inh	PLK1 PBD inh	FBPA coupling cs	GALK inh	USP2a block	VDR inhibitor
CCn1nc(C(=O)OCC(=O)c2ccc3c(c2)OCCO3)c2ccccc2c1=O	-15.0%	21.2µM*	2.7	3.8%	2.9%	?
CC[n+]1ccc(/C=C/c2c[nH]c3ccccc23)cc1	28.2µM*	42.1%	-28.6	4.1%	?	-2.2%
CC(=Cc1ccccc1)C=C1SC(=S)N(CCCC(=O)Nc2ccc(C(=O)O)cc2)C1=O	.	23.8µM*	.	.	.	.
COc1ccc(NC(=O)C(C)N(c2ccc(C)cc2)S(C)(=O)=O)cc1 (stereo unspecified)	0.6%	-3.7%	-2.4	-0.2%	-5.2%	-7.0%
CCOc1ccc(NC(=S)Nc2cc(-c3ccccc3)[nH]n2)cc1	-14.7%	-10.4%	-5.7	2.9%	-1.1%	-21.9%
C/C(=N/NC(=O)CNC(=O)c1ccccc1F)c1ccc2c(c1)CCCC2	3.7%	8.44µM*	4.1	8.8%	1.7%	-4.8%
COc1ccc(N2CCN(C(CNC(=O)c3ccc(OC)c(OC)c3)c3cccnc3)CC2)cc1 (stereo unspecified)	-11.2%	.	.	.	.	9.8%
Cc1[nH]c2ccc(Br)cc2c(=S)c1C/C=C/Cl	-11.3%	23.8µM*	1.1	-3.7%	4.3%	?
COc1ccc2nc(NC(=S)N(C)C)sc2c1	-13.4%	5.32µM*	3.4	-0.3%	0.2%	?
CC(/C=C1\SC(=S)N(CCCC(=O)Nc2ccc(C(=O)O)cc2)C1=O)=C\c1ccccc1	-26.0%	?	-0.8	.	0.1%	-22.4%
Oc1ccccc1N=Cc1c(O)ccc2ccccc12	?	37.2%	-27.3	-1.3%	2.0%	-15.9%
Cc1[nH]nc2c1C(c1ccc(-c3ccccc3C#N)o1)C(C#N)=C(N)O2 (stereo unspecified)	-3.6%	29.9µM*	-23.6	3.2%	-0.1%	-0.3%
Cc1ccc(Nc2cccccc2=O)cc1	2.1%	9.47µM*	-3.6	-0.9%	1.6%	-9.1%
S=C(NCC1CCCO1)Nc1ccc(Cl)c(Cl)c1 (stereo unspecified)	-15.1%	11.9µM*	1.0	6.9%	0.8%	?
O=C(CSc1nc2cc(Cl)ccc2s1)c1cc2ccccc2o1	28.2µM*	?	-8.8	-1.2%	-0.6%	27.7%
Cc1cc(C)c2nc(N3C(=O)C(O)=C(C(=O)c4ccco4)C3c3ccco3)sc2c1 (stereo unspecified)	-10.4%	10.6µM*	1.2	-5.2%	-11.2%	?
O=C(N/N=C/c1cc(Cl)cc(Cl)c1O)c1ccncc1	31.6µM*	7.9%	4.7	5.8%	?	-18.6%
CCNC(=O)c1ccccc1-c1nc(-c2ccccc2Cl)no1	-2.8%	11.9µM*	3.3	2.9%	-1.2%	-26.8%
CCCCC(=O)Nc1cccc(NC(=S)NC(=O)Cc2ccccc2)c1	-11.8%	-15.7%	0.4	-0.2%	3.7%	-4.8%
COc1cc(OC)cc(C(=O)NCc2nc(-c3ccccc3)no2)c1	-10.6%	-6.5%	1.2	-3.0%	-0.8%	0.7%
C[C@H](CO)N1C[C@H](C)[C@H](CN(C)S(=O)(=O)c2cccc(C#N)c2)OCc2cnnn2CCCC1=O	-6.4%	29.9µM*	.	.	.	.
O=S(=O)(O)c1cccc2cccc(Nc3ccccc3)c12	?	15µM*	.	.	.	?
COc1ccccc1/C=C/C(=O)NCC(=O)N/N=C/c1cc(Br)ccc1OC	-20.1%	-0.5%	-7.5	-3.1%	-0.3%	-1.6%
Cc1ccc2c(c1)nc(NCCCO)n2C	-5.8%	-3.3%	0.2	3.8%	0.5%	-5.3%
O=C1C=C(Nc2ccccc2C(=O)O)c2ccccc2C1=O	7.94µM*	10.6µM*	-48.9*	-22.5%	3.5%	?
SMILES	USP1 inh	PLK1 PBD inh	FBPA coupling cs	GALK inh	USP2a block	VDR inhibitor
COC(=O)c1c(NC(=O)CN2CCC3(O)CCCCC3C2c2ccc(OC)cc2OC)sc(C)c1C (stereo unspecified)	-23.4%	21.2µM*	0.2	-1.3%	-19.0%	-17.1%
Cc1nc(N(C)C)c2sc(=S)n(C)c2n1	-18.9%	-13.0%	1.8	1.7%	?	-1.7%
c1ccc(OCc2nnc3sc(-c4cccs4)nn23)cc1	-19.7%	5.32µM*	-4.7	-3.4%	2.0%	?
Cc1cc(C)c2c(=O)n(CC(=O)Nc3ccc(Cl)cc3)sc2n1	-11.9%	1.34µM*	5.8	5.4%	0.6%	39.8µM*
Cn1nc(-c2ccccc2)c(C(=O)NC(C(=O)O)c2ccccc2)c1Cl (stereo unspecified)	-13.4%	-17.9%	1.2	2.2%	-0.1%	6.5%
COc1cc(/C=C2\CCc3c2nc2ccccc2c3C(=O)O)cc(OC)c1OC	-26.3%	16.8µM*	0.4	-3.1%	6.6%	-26.5%
COc1ccc(NC(=O)c2sc3nc(C(F)(F)F)cc(C)c3c2N)cc1OC	3.5%	.	.	.	.	-9.4%
O=C1/C(=C2\C(=O)N(Cc3ccc(F)cc3)c3ccccc32)SC(=S)N1CCS(=O)(=O)O	-27.6%	21.2µM*	-8.0	-3.1%	-1.8%	?
Nc1ccc(CNc2ncn[nH]2)cc1	-20.4%	23.8µM*	1.6	0.6%	0.1%	?
CS(=O)(=O)N(CCc1ccccc1)CC(=O)N1CCN(c2ccccc2)CC1	-14.3%	-9.5%	2.6	-1.0%	2.8%	0.0%
O=C(CSc1ccccc1)N1CCCC(Nc2ccccc2)C1 (stereo unspecified)	-29.0%	8.44µM*	-3.0	-2.0%	-0.5%	20µM*
O=C(Nc1cc(S(=O)(=O)N2CCOCC2)ccc1O)c1ccco1	5.9%	29.9µM*	4.8	-0.9%	0.7%	-0.1%
CSCc1ccc(C(=O)Nc2ccc(C(N)=O)cc2)cc1	-20.5%	-7.3%	2.6	7.1%	-1.0%	5.1%
CN(C(=O)CSc1nnc(Nc2ccccc2)s1)c1c(N)n(Cc2ccccc2)c(=O)[nH]c1=O	-15.7%	21.2µM*	-2.7	-0.5%	1.1%	-4.1%
CCn1c(=S)[nH]c2c(=O)n(C)c(=O)n(C)c21	-17.7%	-15.9%	.	.	.	50.1µM*
CN1C(=O)[C@H]2[C@@H](c3ccc(C(F)(F)F)cc3)N[C@]3(CCCN(Cc4ccc(F)cc4)C3=O)[C@H]2C1=O	-14.9%	-17.4%	.	.	.	.
CN1C(=O)CSC1=Nc1ccc(Br)cc1	?	6.9%	3.4	-5.4%	-2.1%	0.1%
C[C@@H](N)C(=O)O	.	.	-1.5	.	.	2.9%
NS(=O)(=O)c1cc(C(=O)NNC(=O)c2ccc3c(c2)OCO3)ccc1Cl	-9.0%	1.1%	.	.	2.7%	-2.5%
O=[N+]([O-])c1cccc(SSc2cccc([N+](=O)[O-])c2)c1	-14.8%	0.377µM*	.	.	.	3.98µM*
COc1ccc(-c2nc(CSCC(=O)NCCCN3CCCC3=O)c(C)o2)cc1OC	-11.9%	21.2µM*	-1.4	-0.3%	0.3%	-25.7%
